# Bioassay records (PubChem)
# An excerpt weighted towards active compounds, which were near 21% of everything screened.
# Cycloheximide cs: counter-screen for Shiga toxin inhibitors: cycloheximide protein synthesis inhibition; cell reporter, cycloheximide protein synthesis inhibition counterscreen; max response, %; hit rate 12% among 300,000; in the data active = max response mostly above about 13%, no sharp cut-off; inactive = mostly below about 14%; also: read at 38.3 µM for the half of the compounds with a filed dose; 0% is about no effect
# Pf growth 48h: inhibits P. falciparum growth in the first generation, 48 h; hit rate 5.9% among 310,000; P. falciparum luciferase growth in erythrocytes, 48 h; Potency, µM (series often up to 28.7 µM), inactives show at the highest dose activity change, negative = inhibition, hits mostly inhibitors; also: potency is read from the fitted curve at half-maximal effect; % is scaled to controls: 0 for no effect and ±100 for the full control effect
#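 Read-out is firefly luciferase luminescence from an integrated reporter in P. falciparum, so falling signal marks reduced parasite growth. Infected erythrocytes were at 2% hematocrit and 0.1% parasitemia (final) in Albumax-supplemented RPMI 1640.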
# Pf growth 96h: inhibits malaria parasite growth, 96 h; hit rate 6.9% among 320,000; Potency, µM (top dose mostly 28.7 µM), without a hit: at the highest dose activity change, negative = inhibition, most hits filed as inhibitors; P. falciparum luciferase reporter growth, 96 h; AID 504834; also: potency is read from the fitted curve at half-maximal effect; % is scaled to controls: 0 for no effect and ±100 for the full control effect
#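 Two parasite generations (96 h, 37 C, 5% CO2) of compound exposure in infected erythrocytes (0.05% parasitemia, 2% hematocrit). Luciferase-reporter P. falciparum; decreased luminescence indicates inhibited growth, aimed at apicoplast-acting delayed death.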
# HCV inhibitor: blocks hepatitis C virus; Potency, µM (series often up to 41.8 µM), for the others: top-dose activity change, negative = inhibition, usual class: inhibitors; Huh7.5.1 HCVcc-Cre infection, luciferase reporter, 44 h; hit rate 3.4% among 340,000; AID 651820; also: potency is read from the fitted curve at half-maximal effect; % is scaled to controls: 0 for no effect and ±100 for the full control effect
#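 Cells seeded at 1,000/well and cultured 4 h, then compounds added followed by HCVcc-Cre virus (~0.5 moi). After 44 h further culture, luciferase substrate was added, plates held 15 min at room temperature, and luminescence read for 15 sec.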
# Shiga toxin inh: inhibitors of Shiga toxin in Vero cells; AID 2315; Vero cells, Shiga toxin protein synthesis inhibition reporter; hit rate 9.2% among 290,000; inhibition, % at 38.7 µM; in the data active = inhibition mostly above about 28%, no sharp cut-off; inactive = mostly below about 43%; also: 0% is about no effect
# HCMV inh: inhibitors of human cytomegalovirus | HFF cells, HCMV-luciferase reporter, 72 h; stronger effect = lower value | activity change, negative = inhibition, % at 57.5 µM | hit rate 4.5% among 410,000 | AID 1259415; in the data active = activity change below about -60%; inconclusive = no clear call, values can overlap the other calls; inactive = above about -39%; also: % is scaled to controls: 0 for no effect and ±100 for the full control effect
#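 Human foreskin fibroblasts infected with luciferase-reporter HCMV at MOI 1 PFU/cell, compounds at two doses. Luciferase measured 72 h post infection; normalized to buffer-only basal and Salinomycin (10uM) controls.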
# * marks the source's active call; other numbers are inactive results; u = inconclusive; x = no result given; [ ] = dose if it differs, or a comment. Unless noted, calls follow the shape of the dose curve; as a rule, active = well fitted inhibition curve with a large enough effect; inconclusive = small, poorly fitted or top-dose-only effect, or another doubt; inactive = no such curve, though single readings can be large or run the other way.
SMILES,Cycloheximide cs,Pf growth 48h,Pf growth 96h,HCV inhibitor,Shiga toxin inh,HCMV inh
COc1ccc(C=NN(C)C(=O)Nc2cccc(Cl)c2)cc1OC,x,x,x,x,x,-8.8
Cc1cnc(CNC(=O)CC2C(=O)NCCN2Cc2cccc(F)c2F)cn1 (stereo not drawn),2.9,14.3%,u,7.9%,-8.0,26.4
CN1CCN(S(=O)(=O)c2cnccc2N2CCN(c3cccc(Cl)c3)CC2)CC1,-4.0,2.62µM*,2.62µM*,u,-8.1,u
COc1ccc(CC2(CO)CCN(Cc3cnn(-c4ccccc4)c3)CC2)cc1,-2.2,-7.9%,-4.5%,u,17.3,-32.7
COCO/C=C(\NC(C)=O)c1ccccc1,x,30.1%,48.1%,8.2%,x,1.4
O=C(Nc1cccc2cccnc12)c1cccs1,37.4*,x,x,x,79.2,x
CCCSc1nc(SCC(=O)NCc2ccccc2)c2c3c(sc2n1)COC(C)(CC)C3 (stereo not drawn),-2.2,u,14.7µM*,-11.8%,-4.8,28.5
O=C(NCc1ccco1)/C(=C\c1cccs1)NC(=O)c1ccco1,-2.1,35.3%,4.15µM*,20.9%,4.8,33.1
CCN(CC)c1ccc(/C=N/NC(=O)c2ccc3nc[nH]c3c2)cc1,-2.3,u,-19.7%,-15.5%,11.0,3.5
CC(SC1=NCCS1)C(=O)Nc1nnc(-c2ccc(Br)cc2)s1 (stereo not drawn),20.6*,-19.5%,u,17.3%,37.7*,-19.1
CCn1cc(/C=N\NC(=O)c2cc(-c3ccccc3OC)nc3ccccc23)c(C)n1,5.3,1.65µM*,1.85µM*,24.8%,11.5,40.5
COc1cccc(N/C(SCc2cccc([N+](=O)[O-])c2)=C(/C#N)C(=O)NCc2cccs2)c1,-4.6,10.4µM*,u,-12.3%,-12.1,-16.0
CC(=O)Nc1cccc(NC(=O)c2ccc3c(c2)CCN3S(=O)(=O)c2ccccc2)c1,-1.4,u,u,u,-2.3,-12.7
C/C(=N/N=C/c1ccc(N(C)C)cc1)c1ccccc1,47.2*,250.4%,u,-4.5%,167.6*,-31.6
Cc1ccc2[nH]c3c(c2c1)CN(C(=O)CN1CCN(C(=O)c2ccco2)CC1)CC3,-2.6,-15.6%,u,x,-7.1,7.3
CCS(=O)(=O)c1ccc2oc(Nc3ccc(OC)c(OC)c3)nc2c1,17.4,-7.0%,-6.6%,-5.6%,16.2,-4.7
CC(C)(C)c1cc(Br)c(O)c(N=Nc2ccc(S(=O)(=O)N3CCOCC3)cc2)c1,-3.6,11.7µM*,10.4µM*,-19.2%,-2.9,u
CN(C(=S)Nc1cccnc1)c1ccc(O)cc1,9.0,59.5%,77.0%,8.2%,23.1*,-17.9
COc1ccc(CNC(=O)C2CCC(CNS(=O)(=O)c3ccc(C)cc3)CC2)cc1 (stereo not drawn),13.8,-22.3%,20.4%,-15.6%,8.2,77.4
COc1ccc(NC(=O)c2cn(-c3ccccc3)nc2-c2ccncc2)cc1,9.9,u,40.0%[5.75 µM],-15.9%,8.9,-22.9
N#C/C(=C\c1ccc(C(=O)O)cc1)c1ccccn1,9.3,11.4%,22.1%,1.3%,12.9,-27.9
Cc1ccc(OCc2ccc([N+](=O)[O-])cc2)c([N+](=O)[O-])n1,-1.5,15.0%,-11.7%,-8.2%,-11.4,11.3
COc1cccc(OC)c1C(=O)Nc1nnc(-c2cccs2)s1,1.9,0.0%,-30.3%,21.1%,0.8,-15.5
COC(=O)Nc1nnc(-c2ccco2)s1,11.7*,0.7%,-11.1%,7.2%,28.7,-2.3
COC(=O)c1ccccc1C(=O)c1cccc2ccccc12,7.5,0.0%,0.0%,-5.7%,16.1,7.1
Cc1csc(NC(=O)CCNC(=O)c2ccccc2Cl)n1,13.5,0.3%,26.0%,-17.1%,31.3,6.1
